2 compounds from PubChem BioAssay (EPA / NIEHS) can be followed below.

Each structure is given as a SMILES string. Active and inactive are the calls of the source. The calls were made as follows: active = hit-call score of the fitted dose curve at least 0.9, where 1 is the maximum; inactive = score below 0.9.

What all share (settings): mRNA level, 48 h; actives raise or lower the signal
Read-out in assay [1]: adenosine kinase (ADK) gene, ADK (gene 132)
Description: LTEA_HepaRG_ADK: Life Technologies and Expression Analysis (LTEA) Assay for adenosine kinase (ADK) gene using HepaRG (AID 2283471). The gist of the method: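 HepaRG (human liver), 48 h chemical exposure, 8-pt half-log series, top 100 uM, 0.5% DMSO vehicle. Readout: ADK mRNA by qRT-PCR vs housekeeping genes; bidirectional curve fit relative to DMSO baseline.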

Read-out in assay [2]: Alpha-fetoprotein (AFP) gene, AFP (gene 174)
In words: LTEA_HepaRG_AFP: Life Technologies and Expression Analysis (LTEA) Assay for Alpha-fetoprotein (AFP) gene using HepaRG (AID 2283472). The essentials: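 Differentiated human HepaRG cells exposed 48 h in serum-free induction medium, 8-point half-log series from 100 uM in 0.5% DMSO, duplicate. AFP mRNA by qRT-PCR, normalized to ACTB, GAPDH, POLR2A; bidirectional fit vs DMSO.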

Read-out in assay [3]: BCL2L11 (gene 10018)
Description: LTEA_HepaRG_BCL2L11: Life Technologies and Expression Analysis (LTEA) Assay for Bcl-2 (BCL2L11) gene using HepaRG (AID 2283473). The gist of the method:
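HepaRG, 48 h exposure, 8-pt half-log series from 100 uM in 0.5% DMSO, duplicates; qRT-PCR (Fluidigm TaqMan) for BCL2L11, housekeeping-normalized; bidirectional curve fit relative to DMSO baseline.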

Read-out in assay [4]: Apolipoprotein A-V (APOA5) gene, APOA5 (gene 116519)
In words: LTEA_HepaRG_APOA5: Life Technologies and Expression Analysis (LTEA) Assay for Apolipoprotein A-V (APOA5) gene using HepaRG (AID 2283474). The essentials:
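HepaRG, 48 h chemical exposure in serum-free induction medium, 8-pt half-log series (top 100 uM), 0.5% DMSO vehicle, duplicates. Readout: APOA5 mRNA by qRT-PCR, housekeeping-normalized; bidirectional fit vs DMSO baseline.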

Read-out in assay [5]: Apoptosis regulator Bcl-2 (Homo sapiens) (UniProt P10415)
Description: LTEA_HepaRG_BCL2: Life Technologies and Expression Analysis (LTEA) Assay for Bcl-2 gene using HepaRG (AID 2283475). The essentials:
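Differentiated human HepaRG cells in serum-free induction medium exposed 48 h, in duplicate, to 8-point half-log series from 100 uM in 0.5% DMSO. BCL2 mRNA by qRT-PCR (TaqMan/Fluidigm), normalized to ACTB, GAPDH, POLR2A; bidirectional fit against DMSO.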

Read-out in assay [6]: Bcl-2 (BID) gene, BID (gene 637)
Description: LTEA_HepaRG_BID: Life Technologies and Expression Analysis (LTEA) Assay for Bcl-2 (BID) gene using HepaRG (AID 2283476). The essentials: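 Gene expression by qRT-PCR in HepaRG cells after 48 h exposure, duplicate wells, eight half-log concentrations topping at 100 uM in 0.5% DMSO. Normalized to ACTB, GAPDH, POLR2A; bidirectional fitting relative to DMSO.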

Read-out in assay [7]: Caspase-3 (Homo sapiens) (UniProt P42574)
Description: LTEA_HepaRG_CASP3: Life Technologies and Expression Analysis (LTEA) Assay for cysteine-aspartic acid protease (CASP3) using HepaRG (AID 2283477). The gist of the method: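 HepaRG, 48 h exposure, 8 conc. (top 100 uM, half-log steps, duplicate), 0.5% DMSO vehicle; qRT-PCR of CASP3 transcript, housekeeping-normalised (ACTB/GAPDH/POLR2A); bidirectional curve fit vs DMSO baseline.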

Read-out in assay [8]: Cytochrome P450 (CYP24A1), CYP24A1 (gene 1591)
Description: LTEA_HepaRG_CYP24A1: Life Technologies and Expression Analysis (LTEA) Assay for Cytochrome P450 (CYP24A1) using HepaRG (AID 2283478). The gist of the method: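 qRT-PCR read-out: CYP24A1 transcript levels normalized to three housekeeping genes, bidirectional curve fits against 0.5% DMSO baseline. Human HepaRG cells treated 48 h with chemicals at eight concentrations from 100 uM in half-log steps.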

Read-out in assay [9]: Cytochrome P450 (CYP1A2), CYP1A2 (gene 1544)
In words: LTEA_HepaRG_CYP1A2: Life Technologies and Expression Analysis (LTEA) Assay for Cytochrome P450 (CYP1A2) using HepaRG (AID 2283479). The gist of the method: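 HepaRG, 48 h exposure, top 100 uM, half-log 8-pt, 0.5% DMSO vehicle, duplicates. Readout: TaqMan qRT-PCR of CYP1A2 mRNA, housekeeping-normalized (ACTB/GAPDH/POLR2A). Gain/loss fit relative to DMSO baseline.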

Read-out in assay [10]: cysteine-aspartic acid protease (CASP8), CASP8 (gene 841)
In words: LTEA_HepaRG_CASP8: Life Technologies and Expression Analysis (LTEA) Assay for cysteine-aspartic acid protease (CASP8) using HepaRG (AID 2283480). The gist of the method: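 Differentiated HepaRG cells in serum-free induction medium, 48 h exposure, eight-point half-log series from 100 uM in 0.5% DMSO, duplicates. CASP8 mRNA by qRT-PCR, normalized to ACTB, GAPDH, POLR2A; bidirectional fit versus DMSO.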

Read-out in assay [11]: Cytochrome P450 (CYP2B6), CYP2B6 (gene 1555)
In words: LTEA_HepaRG_CYP2B6: Life Technologies and Expression Analysis (LTEA) Assay for Cytochrome P450 (CYP2B6) using HepaRG (AID 2283481). The gist of the method:
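Read-out is CYP2B6 mRNA by TaqMan qRT-PCR, normalized to three housekeeping genes and fitted bidirectionally against 0.5% DMSO baseline. Human HepaRG cells received test chemicals for 48 h, top concentration 100 uM, half-log dilutions.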

Read-out in assay [12]: Cytochrome P450 2C19 (Homo sapiens) (UniProt P33261)
Description: LTEA_HepaRG_CYP2C19: Life Technologies and Expression Analysis (LTEA) Assay for CYP2C19 using HepaRG (AID 2283482). The essentials:
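HepaRG, 48 h chemical exposure, 8-pt half-log series from 100 uM in 0.5% DMSO, duplicates. Readout: CYP2C19 mRNA by TaqMan qRT-PCR, housekeeping-normalized. Bidirectional fit vs DMSO baseline; phenobarbital 1mM as induction control.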

Read-out in assay [13]: CYP2C8 (gene 1558)
Description: LTEA_HepaRG_CYP2C8: Life Technologies and Expression Analysis (LTEA) Assay for CYP2C8 using HepaRG (AID 2283483). The essentials: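 Differentiated HepaRG cells in serum-free induction medium exposed 48 h in duplicate to 8 half-log concentrations from 100 uM in 0.5% DMSO. CYP2C8 mRNA by qRT-PCR normalized to ACTB, GAPDH, POLR2A; bidirectional fit versus DMSO.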

Read-out in assay [14]: CYP2C9 (gene 1559)
In words: LTEA_HepaRG_CYP2C9: Life Technologies and Expression Analysis (LTEA) Assay for CYP2C9 using HepaRG (AID 2283484). The gist of the method:
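Differentiated human HepaRG cells in serum-free induction medium were exposed 48 h to chemicals in 8-point half-log series from 100 uM (0.5% DMSO), in duplicate. CYP2C9 mRNA was measured by qRT-PCR, normalized to ACTB/GAPDH/POLR2A, with bidirectional fitting versus DMSO.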

Read-out in assay [15]: CYP2E1 (gene 1571)
In words: LTEA_HepaRG_CYP2E1: Life Technologies and Expression Analysis (LTEA) Assay for CYP2E1 using HepaRG (AID 2283485). The essentials:
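HepaRG cells, plated 48 h, then exposed 48 h in serum-free induction medium to eight half-log concentrations from 100 uM in 0.5% DMSO, duplicate. CYP2E1 mRNA by qRT-PCR, normalized to ACTB/GAPDH/POLR2A; bidirectional fit versus DMSO.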

Read-out in assay [16]: CYP4A11 (gene 1579)
In words: LTEA_HepaRG_CYP4A11: Life Technologies and Expression Analysis (LTEA) Assay for CYP4A11 using HepaRG (AID 2283486). The gist of the method: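 CYP4A11 transcript levels were quantified by TaqMan qRT-PCR after HepaRG human liver cells were treated for 48 hours with test chemicals (top 100 uM, half-log dilutions, 0.5% DMSO). Gain or loss of signal was fitted relative to DMSO.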

Read-out in assay [17]: Cytochrome P450 3A4 (Homo sapiens) (UniProt P08684)
In words: LTEA_HepaRG_CYP3A4: Life Technologies and Expression Analysis (LTEA) Assay for CYP3A4 using HepaRG (AID 2283487). The gist of the method: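 CYP3A4 transcript measured by TaqMan qRT-PCR and normalized to three housekeeping genes after 48 h chemical exposure of human HepaRG cells. Top concentration 100 uM, half-log steps, 0.5% DMSO vehicle; gain or loss fitted against DMSO baseline.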

Read-out in assay [18]: DNA damage-inducible transcript 3 (DDIT3), DDIT3 (gene 1649)
In words: LTEA_HepaRG_DDIT3: Life Technologies and Expression Analysis (LTEA) Assay for DNA damage-inducible transcript 3 (DDIT3) using HepaRG (AID 2283488). The gist of the method: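 HepaRG cells, 48 h after plating, exposed 48 h in serum-free induction medium to 8 half-log concentrations up to 100 uM in 0.5% DMSO, in duplicate. DDIT3 mRNA measured by TaqMan qRT-PCR, normalized to ACTB, GAPDH and POLR2A. Fitted bidirectionally against DMSO.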

Read-out in assay [19]: Pro-epidermal growth factor (Homo sapiens) (UniProt P01133)
Description: LTEA_HepaRG_EGF: Life Technologies and Expression Analysis (LTEA) Assay for Epidermal growth factor (EGF) using HepaRG (AID 2283489). The gist of the method:
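qRT-PCR readout of EGF transcript after 48 h chemical exposure of HepaRG cells; eight concentrations from 100 uM down in half-log steps, duplicate wells, 0.5% DMSO vehicle. Bidirectional curve fitting against DMSO baseline.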

Read-out in assay [20]: Early growth response protein 1 (EGR1) transcription factor, EGR1 (gene 1958)
In words: LTEA_HepaRG_EGR1: Life Technologies and Expression Analysis (LTEA) Assay for Early growth response protein 1 (EGR1) transcription factor using HepaRG (AID 2283490). The gist of the method:
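Differentiated HepaRG cells in serum-free induction medium exposed 48 hours, duplicate, to 8 half-log concentrations up to 100 uM in 0.5% DMSO. EGR1 mRNA measured by TaqMan qRT-PCR, normalized to ACTB, GAPDH, POLR2A; bidirectional fit versus DMSO.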

Chain of Cytochrome P450 3A4 (Homo sapiens) (P08684 whole entry, looked up): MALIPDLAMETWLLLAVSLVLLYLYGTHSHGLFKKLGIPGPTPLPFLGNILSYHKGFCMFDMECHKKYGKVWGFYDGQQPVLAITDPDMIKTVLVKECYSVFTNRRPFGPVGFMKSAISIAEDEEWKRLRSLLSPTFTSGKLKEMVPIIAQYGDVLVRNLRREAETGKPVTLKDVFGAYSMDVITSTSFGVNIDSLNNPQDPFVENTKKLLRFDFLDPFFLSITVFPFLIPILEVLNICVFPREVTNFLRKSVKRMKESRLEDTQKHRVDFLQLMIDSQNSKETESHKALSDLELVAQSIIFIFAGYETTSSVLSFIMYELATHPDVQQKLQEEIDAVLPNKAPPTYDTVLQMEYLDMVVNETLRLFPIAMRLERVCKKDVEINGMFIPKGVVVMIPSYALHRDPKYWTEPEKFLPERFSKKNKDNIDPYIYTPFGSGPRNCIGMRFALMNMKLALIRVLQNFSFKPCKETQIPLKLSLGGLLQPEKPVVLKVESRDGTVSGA
Chain of Cytochrome P450 2C19 (Homo sapiens) (P33261 whole entry, looked up): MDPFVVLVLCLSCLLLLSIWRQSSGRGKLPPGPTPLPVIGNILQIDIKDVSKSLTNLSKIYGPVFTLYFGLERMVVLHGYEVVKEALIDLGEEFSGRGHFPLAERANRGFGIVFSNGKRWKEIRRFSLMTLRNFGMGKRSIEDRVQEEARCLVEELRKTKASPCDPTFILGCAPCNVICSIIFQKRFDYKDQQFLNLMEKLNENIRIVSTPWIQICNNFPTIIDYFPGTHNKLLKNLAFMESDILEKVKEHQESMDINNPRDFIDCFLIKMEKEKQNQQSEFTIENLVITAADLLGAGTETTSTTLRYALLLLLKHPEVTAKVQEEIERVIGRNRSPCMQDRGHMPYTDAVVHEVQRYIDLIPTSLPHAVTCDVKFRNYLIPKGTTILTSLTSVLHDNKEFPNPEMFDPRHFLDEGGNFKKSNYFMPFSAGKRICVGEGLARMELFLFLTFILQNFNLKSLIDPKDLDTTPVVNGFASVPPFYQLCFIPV
Chain of Caspase-3 (Homo sapiens) (P42574 whole entry, looked up): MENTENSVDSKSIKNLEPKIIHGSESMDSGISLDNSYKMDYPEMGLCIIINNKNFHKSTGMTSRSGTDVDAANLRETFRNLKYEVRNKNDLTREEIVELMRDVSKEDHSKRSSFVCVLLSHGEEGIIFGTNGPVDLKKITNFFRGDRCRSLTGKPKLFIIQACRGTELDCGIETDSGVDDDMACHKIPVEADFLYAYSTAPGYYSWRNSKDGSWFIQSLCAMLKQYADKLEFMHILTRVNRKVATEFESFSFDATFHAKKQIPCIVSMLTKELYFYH
Chain of Apoptosis regulator Bcl-2 (Homo sapiens) (P10415 whole entry, looked up): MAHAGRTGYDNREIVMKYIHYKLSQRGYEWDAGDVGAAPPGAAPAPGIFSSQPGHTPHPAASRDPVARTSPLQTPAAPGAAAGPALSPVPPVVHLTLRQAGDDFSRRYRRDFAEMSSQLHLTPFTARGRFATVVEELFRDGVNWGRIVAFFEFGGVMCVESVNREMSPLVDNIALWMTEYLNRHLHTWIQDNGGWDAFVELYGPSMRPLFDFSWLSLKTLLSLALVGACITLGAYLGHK

By AC50 is commonly meant the concentration giving half of the maximal activity seen. In the case of `N#CCCCCC#N`, the compound was classed as inactive in assay [1], in [2], in assay [3], in [4], in [5] and in assay [6]. In addition, the compound was called inactive in assay [7], in [8], in assay [9], in assay [10], in [12] and in assay [13]. Besides, the call in assay [14], in assay [15], in assay [16], in [17], in [18] and in [19] was inactive. In [20], the outcome was inactive. Moreover, the AC50 in assay [11] is 50 µM (active).

With `O=[N+]([O-])c1ccc(Cl)cc1`, the call in [1], in [2], in [3], in [4], in [5] and in assay [6] was inactive. In addition, the result in assay [7], in assay [8], in assay [9], in [10], in [11] and in [12] was inactive. Besides, the result in [13], in assay [14], in [15], in assay [16], in [17] and in assay [18] was inactive. The call in assay [19] and in assay [20] was inactive.
